Compound activity (PubChem BioAssay)
Shown are actives, neighbours in structure and some others; about 2.4% of the full set was active somewhere.
FEN1 inh = blocks human flap endonuclease 1 | AID 588795 | Potency, µM (top dose mostly 114 µM), most hits filed as inhibitors | Recombinant FEN1 flap cleavage, fluorescence, 15 min | 390,000 compounds, 0.35% hits; note: nearly all actives have a fitted effect of over 65% in size
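FEN1 at 10 nM, compound pretreatment for 15 min (room temperature), 50 nM final substrate to initiate; endpoint reads at 0 and 15 min; DMSO-only plates used as vehicle background.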
Pol kappa inh = DNA polymerase kappa (human) inhibition; Q9UBT6; purified Pol kappa, fluorescent DNA synthesis assay, 10 min; Potency, µM (highest dose often 107 µM), most hits filed as inhibitors; 400,000 compounds, 0.53% hits; AID 588579
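Activity was followed as the change in fluorescence between reads at 0 and 10 min after starting the reaction with 50 nM substrate. Beforehand, 10 nM polymerase had been preincubated with compound for 15 min at room temperature.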
POLB inh = DNA polymerase beta (human) inhibition. P06746. Pol beta primer extension/strand displacement, fluorescence kinetic. Potency, µM (top dose mostly 114 µM), hits mostly inhibitors. 340,000 compounds, 1.3% hits
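Homogeneous kinetic assay of primer extension and strand displacement by 10 nM Pol beta, preincubated 15 min at room temperature with compound before 50 nM substrate (final) was added. Read at 0 and 10 min; four-parameter Hill fit.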
POLI inh = DNA polymerase iota (human) inhibition; AID 588590; Q9UNA4; Pol iota fluorescent replication assay, 10 min; Potency, µM (top dose mostly 115 µM), actives largely listed as inhibitors; 390,000 compounds, 1% hits
Target sequence (Q9UNA4 whole entry, looked up): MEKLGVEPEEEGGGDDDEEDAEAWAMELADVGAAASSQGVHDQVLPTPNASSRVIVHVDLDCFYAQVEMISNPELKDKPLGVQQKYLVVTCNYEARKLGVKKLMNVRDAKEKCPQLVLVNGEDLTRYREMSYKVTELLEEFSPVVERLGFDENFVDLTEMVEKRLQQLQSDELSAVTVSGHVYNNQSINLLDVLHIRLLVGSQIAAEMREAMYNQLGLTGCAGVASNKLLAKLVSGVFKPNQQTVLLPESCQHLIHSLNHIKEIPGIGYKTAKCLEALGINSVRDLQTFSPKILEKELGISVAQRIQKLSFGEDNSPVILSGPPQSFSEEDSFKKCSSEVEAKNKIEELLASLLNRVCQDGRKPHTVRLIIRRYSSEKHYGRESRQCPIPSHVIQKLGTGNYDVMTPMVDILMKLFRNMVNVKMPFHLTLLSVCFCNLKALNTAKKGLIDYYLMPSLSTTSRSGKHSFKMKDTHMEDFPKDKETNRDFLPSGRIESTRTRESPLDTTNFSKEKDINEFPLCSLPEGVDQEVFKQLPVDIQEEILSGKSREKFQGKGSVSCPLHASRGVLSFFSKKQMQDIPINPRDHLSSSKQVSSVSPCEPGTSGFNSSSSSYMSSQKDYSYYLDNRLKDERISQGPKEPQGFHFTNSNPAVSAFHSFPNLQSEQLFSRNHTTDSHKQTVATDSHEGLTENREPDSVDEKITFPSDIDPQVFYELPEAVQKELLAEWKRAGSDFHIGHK
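Pol iota at 10 nM preincubated 15 min with compounds at room temperature; reaction started with fluorescent substrate, 50 nM final. Fluorescence read kinetically at 0 and 10 min; buffer-only wells as negative control.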
WRN inhibitor = inhibitors of human WRN helicase; WRN helicase unwinding, fluorescent forked duplex, kinetic; Potency, µM (top dose mostly 114 µM), usual class: inhibitors; 360,000 compounds, 0.46% hits; note: nearly all actives have a fitted effect of over 55% in size
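Enzyme (20 nM final) and test compound sit together 15 min at room temperature before substrate addition. Substrate is a single-forked duplex oligonucleotide (100 nM) labelled with fluorophore and quencher, with 2 mM ATP; helicase unwinding raises red fluorescence, read kinetically.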
POLH inh = DNA polymerase eta (human) inhibition | Q9Y253 | recombinant Pol eta, fluorescent DNA replication assay | Potency, µM (highest dose often 114 µM), usual class: inhibitors | 390,000 compounds, 1.2% hits | AID 588591
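Pol eta (10 nM) was preincubated with compounds for 15 min at room temperature, after which fluorescent replication substrate (50 nM final) was added to start the reaction. Fluorescence was read kinetically at 0 and 10 min.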
Of the large screens only hits and unclear results are named; the others gave an inactive call; ! = a repeat was not active. Calls come from the whole dose curve; as a rule, active = well fitted curve in the direction sought with a large enough effect; inconclusive = small, poorly fitted or top-dose-only effect, or another doubt; inactive = no such curve, though single readings can be large; an effect the other way counts as inactive or inconclusive.

C#CCOCCOCCOCCNc1nc(N2CCN(C(=O)CCCCCCCCCCNC(=O)[C@H](CCCCN)n3cc(CCO)nn3)CC2)nc(N2CCN(C(=O)CCCCCCCCCCNC(=O)[C@H](CCCCN)n3cc(CCO)nn3)CC2)n1	FEN1 inh 79.4µM, POLH inh inconclusive (no result: POLB inh)
N#Cc1c(-c2ccccc2)cc(-c2ccccc2)nc1SCC(=O)NCC(=O)O	POLB inh 50.1µM
COC(=O)Cc1ccc(NC(=O)c2ccc3c(c2)C(=O)N(Cc2ccco2)C3=O)cc1	none
COc1ccc2c(c1)CC(C(=O)NCCN1CCN(c3cccc(Cl)c3)CC1)CO2 (configuration not stated)	none (no result: WRN inhibitor)
CCCN1CNc2c(c(=O)[nH]c(=S)n2CCc2ccc(OC)cc2OC)C1	none (no result: POLB inh, WRN inhibitor, POLH inh)
O=c1ccc2cc(O)c(O)cc2o1	Pol kappa inh 3.5µM!, POLI inh inconclusive
Cc1ccc(/C=C2\SC(=S)N(CC3CCCO3)C2=O)o1 (configuration not stated)	Pol kappa inh inconclusive, POLB inh 20µM, POLI inh inconclusive, POLH inh inconclusive
COc1ccc(-n2ccc(=O)c(C(=O)Nc3ccc(S(=O)(=O)Nc4nccs4)cc3)n2)cc1	POLB inh inconclusive, POLI inh inconclusive
CCOc1ccc2cc(C3CC(c4ccco4)=NN3S(C)(=O)=O)c(=O)[nH]c2c1 (configuration not stated)	POLI inh 35µM, POLH inh inconclusive
CCNc1ncc2nc(CCc3ccccc3)c(=O)n(C[C@H]3CCCO3)c2n1	none (no result: FEN1 inh, POLB inh, POLI inh, WRN inhibitor, POLH inh)
O=C(Cc1cccs1)Nc1nnc(Cc2ccc(F)cc2)s1	POLB inh 39.8µM (no result: FEN1 inh, Pol kappa inh, POLI inh, WRN inhibitor, POLH inh)
Cc1cccc(C)c1NC(=O)CSCC(=O)c1ccc(O)c(O)c1	POLI inh 20µM, WRN inhibitor inconclusive, POLH inh inconclusive
COCc1cc(=O)[nH]c(Nc2nc3ccccc3o2)n1	none
O=C(/C=C/c1ccco1)N1CCC(Cc2ccccc2)CC1	Pol kappa inh inconclusive, POLB inh inconclusive, POLI inh 39.8µM, WRN inhibitor inconclusive, POLH inh inconclusive
COc1ccc(OC)c(NC(=O)c2cc(-c3cc(C)ccc3O)n[nH]2)c1	POLI inh 25µM
CCCC(=O)Oc1c(Sc2ccc(Cl)cc2)c(C)nn1-c1ccccc1	POLI inh 25.1µM (no result: WRN inhibitor)
CN(c1ccc(-c2csc(NC(=O)C3CC(=O)N(Cc4ccco4)C3)n2)cc1)S(C)(=O)=O (configuration not stated)	Pol kappa inh inconclusive, POLI inh 44.7µM, POLH inh 50.1µM (no result: POLB inh)
CCC(C(=O)O)n1c(C(F)(F)F)nc2ccccc21 (configuration not stated)	none
O=C(c1ccncc1)N1C2C=CC(C2)C1(C(F)(F)F)C(F)(F)F (configuration not stated)	none (no result: FEN1 inh, Pol kappa inh, POLI inh, WRN inhibitor, POLH inh)
C[C@H](NC(=O)[C@@H](N)Cc1ccc(O)cc1)C(=O)NCC(=O)N[C@H]1CSSC[C@@H](C(=O)O)NC(=O)[C@H](CO)NC(=O)[C@H]([C@@H](C)O)NC(=O)[C@H](Cc2ccccc2)NC(=O)[C@H]([C@@H](C)O)NC(=O)[C@H](CCCCN)NC(=O)[C@H](Cc2c[nH]c3ccccc23)NC(=O)[C@H](Cc2ccccc2)NC(=O)[C@H](Cc2ccccc2)NC(=O)[C@H](CC(N)=O)NC(=O)[C@H](CCCCN)NC1=O	none (no result: FEN1 inh, POLB inh, POLI inh, WRN inhibitor, POLH inh)
CCN(Cc1cccc(S(=O)(=O)O)c1)c1ccc(C(=C2C=CC(=[N+](CC)Cc3cccc(S(=O)(=O)O)c3)C=C2)c2ccccc2S(=O)(=O)[O-])cc1	FEN1 inh 31.6µM, Pol kappa inh 7.94µM, POLI inh inconclusive (no result: POLB inh, WRN inhibitor, POLH inh)
CCOc1cc(/C=C2\SC(=S)N(Nc3ccccc3)C2=O)ccc1O	FEN1 inh inconclusive, Pol kappa inh inconclusive, POLB inh 12.6µM, POLI inh inconclusive, WRN inhibitor 17.8µM, POLH inh inconclusive
O=C(O)c1[nH]c2ccccc2c1C(c1c(F)cccc1Cl)c1c(C(=O)O)[nH]c2ccccc12	none
O=C(O)COc1ccccc1/C=N/Nc1ccc(S(=O)(=O)N2CCOCC2)cc1[N+](=O)[O-]	none
O=C(NC1CCCC1)c1ccc2c(c1)N(Cc1ccc(F)cc1)C(=O)c1ccccc1S2	none (no result: WRN inhibitor)
COc1ccc(Cn2c3nc4ccccc4nc3c3c(=O)n(Cc4ccco4)cnc32)cc1	POLB inh 35.5µM (no result: FEN1 inh, Pol kappa inh, POLI inh, WRN inhibitor, POLH inh)
O=[N+]([O-])c1ccc(N=Nc2c(O)[nH]c3ccc(F)cc23)cc1	POLB inh 50.1µM, POLH inh inconclusive
COCCN1C(=O)Cc2c1nc(N)c1c(N)nc(N3CCN(c4ccc(F)cc4)CC3)c(C#N)c21	POLI inh inconclusive
CC(C)c1cccc(-c2ccc3c(c2)S(=O)(=O)c2cccc(C(=O)NCc4ccco4)c2C3=O)c1	Pol kappa inh inconclusive, POLI inh inconclusive, POLH inh 39.8µM (no result: POLB inh)
COc1cccc(CNS(=O)(=O)c2ccc(S(=O)(=O)N3CCCC3)cc2)c1	POLB inh 20µM
COC(=O)c1ccccc1NC1=C/C(=N\S(=O)(=O)c2cccs2)c2ccccc2C1=O	POLI inh 1.41µM
CCN(CC)C(=O)CSc1nc(-c2ccccc2)cc(-c2ccc(OC)cc2)c1C#N	none (no result: WRN inhibitor)
O=c1cc(O)c2c(=O)n(Cc3ccccc3)c3ccccc3c2o1	FEN1 inh inconclusive, POLB inh 25µM, POLI inh inconclusive, WRN inhibitor inconclusive, POLH inh inconclusive
O=C(O)c1ccc(N2Cc3ccccc3C2)cc1O	FEN1 inh inconclusive, Pol kappa inh inconclusive, POLB inh 45µM, POLI inh inconclusive, POLH inh 5.6µM
O=C(c1c[nH]c2ccc(S(=O)(=O)Nc3ccccc3F)cc2c1=O)N1CCCCCC1	POLI inh inconclusive (no result: WRN inhibitor)
CCc1nnc(NC(=O)C2Cc3ccccc3CN2S(=O)(=O)c2cccs2)s1 (configuration not stated)	Pol kappa inh inconclusive, POLI inh inconclusive, POLH inh inconclusive
O=C(C[n+]1cccc(Br)c1)c1ccc(F)cc1	none (no result: POLB inh, WRN inhibitor, POLH inh)
